Activity calls are given as the source filed them. Unless noted, no rule for the calls is given here.

In assay [1] the test system is Wnt5a (protein binding on small-molecule microarray). Briefly: small molecules binding Wnt5a protein – biophysical, small-molecule microarray, 635/667 nm fluorescence, primary screen (AID 1142).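 Also: fluorescence read at 667 nm with signal to noise per printed feature.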 Particulars: 635 nm fluorescence, higher = more signal.
Assay [2] is described as follows: ATP-based viability of Huh7 replicon cells – cell-based, CellTiter-Glo luminescence, basal, 48 h, cytotoxicity control for HCV replication inhibitor project, primary screen (AID 1143).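 Also: Huh7 hepatoma cells carrying a hepatitis C replication reporter with no stimulus; test concentration not given here.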 Particulars: higher = more signal, called active from +8 up or from −8 down.
The nature of assay [3]: Pseudomonas biofilm growth suppression – PAO1 strain, BacTiter-Glo luminescence, LB-PBS, primary screen (AID 1144). Particulars: P. aeruginosa PAO1 biofilm, 12 h, higher = more signal.
Assay [4] can be described thus: basal CRE-LacZ reporter activity in PC12 – cell-based, unstimulated, primary screen (AID 1145). Particulars: no forskolin, luminescence, 4.5 h, higher = more signal, called active from +8 up or from −8 down.
Assay [5] is described as follows: forskolin-driven CRE-LacZ activity in PC12 – cell-based, CRE-LacZ reporter, forskolin-stimulated, primary screen (AID 1146).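 Also: PC12 cells with 6xCRE LacZ reporter stimulated by forskolin 10 µM; beta-galactosidase reporter signal reflecting CREB driven transcription.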 Particulars: luminescence, 4.5 h, higher = more signal, called active from +8 up or from −8 down.
Assay [6] has as its target Streptavidin (Streptomyces avidinii) (UniProt P22629). The experiment in a line: compounds binding control protein streptavidin – biophysical, small-molecule microarray, 635/667 nm fluorescence, artefact control for SMM compound annotation, primary screen (AID 1147).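 Also: signal reflects streptavidin binding to arrayed compounds as a control protein.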 Particulars: higher = more signal.
A short description of assay [7]: probe aInhba binding on compound microarray – biochemical, small-molecule microarray, 635/667 nm fluorescence, primary screen (AID 1148).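 Also: score merges 667nm spot fluorescence with signal-to-noise for antibody binding to printed compounds.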 Particulars: higher = more signal.
The target in assay [8] is Torsin-1A (Homo sapiens) (UniProt O14656). The experiment in a line: TOR1A wild-type binding on microarray – cell lysate, small-molecule microarray, lysate, 635/667 nm, primary screen (AID 1149). Particulars: COS7 hTOR1A-WT lysate, 635 nm fluorescence, higher = more signal.
The target is the same in assay [9]. Briefly: torsin A mutant lysate binding on microarrays – cell lysate, small-molecule microarray, COS7 lysate, 635/667 nm fluorescence, primary screen (AID 1150).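 Also: score pools 667 nm emission and signal to noise measuring lysate protein binding.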 Particulars: COS7 hTOR1A mutant lysate, 635 nm fluorescence, higher = more signal.
For assay [10], the system named is Sonic hedgehog protein (Shh). Briefly: Sonic hedgehog microarray binding compounds – biochemical, small-molecule microarray, 635/667 nm fluorescence, primary screen (AID 1151).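 Also: Shh protein binding to compounds spotted on small-molecule microarray slides; score combines spot fluorescence intensity with signal-to-noise across triplicate slides.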 Particulars: 635 nm fluorescence, higher = more signal.
A short description of assay [11]: optical density shifts of acrAB sulA E. coli – strain DRC41, OD650, 48 h, E. coli filamentation inducer project, primary screen (AID 1152).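 Also: E. coli MC1000 strain DRC41 lacking acrAB efflux pump and sulA.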 Particulars: higher = more signal, called active from +8 up or from −8 down.
Assay [12] can be described thus: probe aLefty1 binding on compound microarray – biochemical, small-molecule microarray, 635/667 nm fluorescence, primary screen (AID 1153).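 Also: score merges spot fluorescence with signal-to-noise ratio from the scanned slide images.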 Particulars: higher = more signal.
Assay [13] can be described thus: plasmodial surface anion channel blockers, osmotic lysis – cell-based, P. falciparum Indochina, OD700, 1 h, primary screen (AID 1154). Particulars: P. falciparum Indochina infected RBC osmotic lysis, higher = more signal, called active from +8 up or from −8 down.
Assay [14] is described as follows: plasmodial surface anion channel blockers, osmotic lysis – cell-based, P. falciparum Indochina, OD700, 2 h, primary screen (AID 1155).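 Also: lysis reports solute entry through the parasite surface anion channel PSAC.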 Particulars: P. falciparum Indochina infected erythrocytes, higher = more signal, called active from +8 up or from −8 down.
A short description of assay [15]: changes in parasitized red cell lysis, either direction – P. falciparum Indochina, OD700, 3 h, PSAC antagonist project, primary screen (AID 1156). Particulars: P. falciparum-infected erythrocytes, osmotic lysis, higher = more signal, called active from +8 up or from −8 down.
Assay [16] can be described thus: plasmodial surface anion channel blockers, osmotic lysis – cell-based, P. falciparum Indochina, OD700, 18 h, primary screen (AID 1157). Particulars: P. falciparum Indochina infected erythrocytes, osmotic lysis OD700, 18 h; higher = more signal, called active from +8 up or from −8 down.
Assay [17] in a line: S6 kinase pathway phospho-S6 level changes – cell-based, A549, cytoblot, luminescence, serum-stimulated, primary screen (AID 1158).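 Also: serum-stimulated A549 lung adenocarcinoma cells; signal is phosphorylated S6 detected by cytoblot immunostaining with HRP secondary.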 Particulars: 5 h, higher = more signal.
Assay [18] addresses NADPH oxidase 2 (Homo sapiens) (UniProt P04839). Briefly: compounds shifting NOX2 Amplex Red fluorescence – cell-based, HEK293-NOX2, PMA-stimulated, NOX inhibitor project, primary screen (AID 1159). Also: test concentration not given here. Particulars: 45 min, higher = more signal, called active from +8 up or from −8 down.
Assay [19] has as its target NADPH oxidase 4 (Homo sapiens) (UniProt Q9NPH5). The experiment in a line: compounds shifting NOX4 Amplex Red fluorescence – cell-based, HEK293-NOX4, tetracycline-induced, NOX inhibitor project, primary screen (AID 1160). Particulars: HEK293-NOX4, Amplex Red H2O2 fluorescence, 45 min; higher = more signal, called active from +8 up or from −8 down.
The target in assay [20] is NADPH oxidase 5 (Homo sapiens) (UniProt Q96PH1). The experiment in a line: compounds shifting NOX5 Amplex Red fluorescence – cell-based, HEK293-NOX5, NOX inhibitor project, primary screen (AID 1161). Particulars: HEK293-NOX5, ionomycin, 45 min, higher = more signal.
Sequence of NADPH oxidase 5 (Homo sapiens) (Q96PH1 whole entry, looked up): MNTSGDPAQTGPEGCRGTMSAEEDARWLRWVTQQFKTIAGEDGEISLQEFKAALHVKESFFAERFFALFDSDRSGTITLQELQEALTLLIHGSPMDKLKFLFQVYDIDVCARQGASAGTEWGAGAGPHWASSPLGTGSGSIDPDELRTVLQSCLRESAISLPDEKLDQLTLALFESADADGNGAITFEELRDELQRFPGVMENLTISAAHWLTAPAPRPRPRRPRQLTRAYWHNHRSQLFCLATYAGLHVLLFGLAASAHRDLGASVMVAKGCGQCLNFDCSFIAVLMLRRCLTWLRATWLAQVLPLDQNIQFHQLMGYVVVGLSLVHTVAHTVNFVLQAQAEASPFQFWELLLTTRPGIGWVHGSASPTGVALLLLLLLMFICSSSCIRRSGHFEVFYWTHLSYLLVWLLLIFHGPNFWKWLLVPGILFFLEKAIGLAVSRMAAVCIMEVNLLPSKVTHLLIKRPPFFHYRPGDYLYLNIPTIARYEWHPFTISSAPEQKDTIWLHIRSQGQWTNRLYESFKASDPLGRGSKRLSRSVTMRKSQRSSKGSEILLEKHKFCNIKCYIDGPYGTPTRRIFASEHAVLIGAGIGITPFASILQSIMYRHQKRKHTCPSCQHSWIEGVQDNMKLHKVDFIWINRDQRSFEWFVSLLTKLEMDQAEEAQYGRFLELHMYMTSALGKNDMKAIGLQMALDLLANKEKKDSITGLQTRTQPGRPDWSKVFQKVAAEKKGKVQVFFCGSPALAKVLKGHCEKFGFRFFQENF

Sequence of Torsin-1A (Homo sapiens) (O14656 whole entry, looked up): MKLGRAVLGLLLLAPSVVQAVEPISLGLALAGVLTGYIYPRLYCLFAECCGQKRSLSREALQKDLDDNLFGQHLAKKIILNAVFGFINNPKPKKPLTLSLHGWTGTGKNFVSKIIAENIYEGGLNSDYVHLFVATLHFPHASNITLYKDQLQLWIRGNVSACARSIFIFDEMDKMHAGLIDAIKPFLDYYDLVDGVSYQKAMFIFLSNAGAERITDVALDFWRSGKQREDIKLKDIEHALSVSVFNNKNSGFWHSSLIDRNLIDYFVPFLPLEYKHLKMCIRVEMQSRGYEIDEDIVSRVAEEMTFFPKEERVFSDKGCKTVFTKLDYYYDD
Sequence of NADPH oxidase 4 (Homo sapiens) (Q9NPH5 whole entry, looked up): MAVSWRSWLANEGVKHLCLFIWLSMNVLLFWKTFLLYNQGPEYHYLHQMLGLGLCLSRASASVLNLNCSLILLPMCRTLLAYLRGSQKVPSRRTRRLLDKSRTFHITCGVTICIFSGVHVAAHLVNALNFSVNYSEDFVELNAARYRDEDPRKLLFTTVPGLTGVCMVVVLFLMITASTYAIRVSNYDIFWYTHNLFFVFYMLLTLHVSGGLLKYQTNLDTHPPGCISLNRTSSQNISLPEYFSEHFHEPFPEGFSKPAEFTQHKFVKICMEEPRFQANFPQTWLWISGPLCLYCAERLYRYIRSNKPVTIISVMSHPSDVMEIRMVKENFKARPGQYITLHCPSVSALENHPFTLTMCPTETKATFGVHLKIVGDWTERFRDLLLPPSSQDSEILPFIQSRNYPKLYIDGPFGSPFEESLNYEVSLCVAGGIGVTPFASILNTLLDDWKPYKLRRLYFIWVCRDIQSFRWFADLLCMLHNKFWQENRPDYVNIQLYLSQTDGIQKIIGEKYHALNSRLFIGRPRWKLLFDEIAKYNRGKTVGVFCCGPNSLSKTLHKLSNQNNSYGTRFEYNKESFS
Sequence of Streptavidin (Streptomyces avidinii) (P22629 whole entry, looked up): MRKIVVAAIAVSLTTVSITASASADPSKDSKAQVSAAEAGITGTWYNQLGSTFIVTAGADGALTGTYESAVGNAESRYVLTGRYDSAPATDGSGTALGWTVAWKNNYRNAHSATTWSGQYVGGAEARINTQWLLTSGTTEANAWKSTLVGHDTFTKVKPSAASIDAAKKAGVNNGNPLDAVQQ
Sequence of NADPH oxidase 2 (Homo sapiens) (P04839 whole entry, looked up): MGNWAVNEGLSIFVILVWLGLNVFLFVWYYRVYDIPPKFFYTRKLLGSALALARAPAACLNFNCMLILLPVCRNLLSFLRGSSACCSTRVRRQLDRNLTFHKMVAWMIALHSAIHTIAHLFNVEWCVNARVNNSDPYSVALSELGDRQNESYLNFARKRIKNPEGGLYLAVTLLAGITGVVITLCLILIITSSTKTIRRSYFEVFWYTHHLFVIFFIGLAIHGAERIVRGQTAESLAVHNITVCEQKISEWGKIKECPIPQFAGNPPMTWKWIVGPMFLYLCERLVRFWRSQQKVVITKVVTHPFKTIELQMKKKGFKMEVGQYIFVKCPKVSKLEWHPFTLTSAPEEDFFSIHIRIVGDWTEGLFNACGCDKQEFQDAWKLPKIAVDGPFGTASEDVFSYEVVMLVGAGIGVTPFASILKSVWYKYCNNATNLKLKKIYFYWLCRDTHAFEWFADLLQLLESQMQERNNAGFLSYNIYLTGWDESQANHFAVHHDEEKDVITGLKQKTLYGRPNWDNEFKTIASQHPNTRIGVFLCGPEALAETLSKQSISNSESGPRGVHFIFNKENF

With `O=C1C2C=CC(C(O)c3cccc4ccccc34)N(Nc3ccccc3)C2C(=O)N1c1ccccc1` (stereo not given), the composite z-score worked out at 0.336 in assay [1]; 0.595 in assay [6]; 0.0705 in [7]; 0.327 in assay [8]; 0.463 in [9]; 0.296 in [10]. In assay [12], the composite z-score amounted to 0.528. Moreover, the z-score was -1.3 (inactive) in assay [2]; -1.46 (inactive) in [3]; 0.429 (inactive) in [4]; -0.637 (inactive) in assay [5]; -0.692 (inactive) in [11]; 8.49 (active) in assay [13]. For the same compound, the z-score was 2.06 (inactive) in assay [14]; 0.214 (inactive) in assay [15]; 1.41 (inactive) in [16]; -0.594 in [17]; -0.627 (inactive) in assay [18]; -3.83 (inactive) in [19]. Also, in assay [20], the z-score is -3.17.

`CN(C)C(=O)[C@@]1(CCS(=O)(=O)c2ccccc2)N=C(c2ccc(OCCCO)cc2)O[C@H]1c1ccccc1CN=[N+]=[N-]`: the composite z-score in assay [1] came to 0.909; in assay [6] it was 1.13; in [7], 0.148; in [8], 1.07; in assay [9], 0.351; in [10] it was 0.159. The compound also had a composite z-score in assay [12] of 0.375. Also, the z-score in [2] was -3.95 (inactive); in assay [3] it was -0.873 (inactive); in assay [4], -0.151 (inactive); in assay [5] it was -0.607 (inactive); in assay [11], 1.1 (inactive); in assay [13] it was 24 (active). Besides, the z-score is 4.2 (inactive) in assay [14]; 0.344 (inactive) in [15]; -0.48 (inactive) in [16]; 1.12 in [17]; -1.49 (inactive) in assay [18]; 0.083 (inactive) in [19]. Moreover, the z-score in [20] was -0.558.

For the compound `COCCOC(=O)N1C(=O)[C@@]2(c3cc(C#Cc4ccc(OC)cc4)ccc31)[C@H](C(N)=O)[C@H]1C(=O)O[C@H](c3ccccc3)[C@H](c3ccccc3)N1[C@@H]2c1ccc(OCCO)cc1`, the composite z-score in assay [1] came to 0.608; in assay [6], 0.741; in [7], 0.267; in assay [8], 0.534; in [9] it was 0.424; in assay [10], 1.66. This compound also returned a composite z-score in [12] of 1.45. Further, the z-score in assay [2] was -4.52 (inactive); in assay [3] it was -0.637 (inactive); in assay [4] it was -0.598 (inactive); in [5], -0.164 (inactive); in [11] it was 0.79 (inactive); in assay [13] it was 21.2 (active). Besides, the z-score was 5.69 (inactive) in assay [14]; 1.75 (inactive) in assay [15]; 1.95 (inactive) in assay [16]; -0.0813 in assay [17]; 0.933 (inactive) in assay [18]; -0.164 (inactive) in [19]. Also, in assay [20], the z-score was found to be 1.86.

Take `CN(C)C(=O)[C@]1(Cc2ccccc2N=[N+]=[N-])N=C(c2ccc(OCCCO)cc2)O[C@@H]1c1ccccc1CN=[N+]=[N-]`: the composite z-score came to 0.556 in assay [1]; 1.27 in assay [6]; 0.282 in assay [7]; 0.683 in assay [8]; 0.84 in [9]; 0.307 in [10]. Also, in [12], the composite z-score amounted to 0.81. The z-score is -4.87 (inactive) in assay [2]; -1.57 (inactive) in assay [3]; 1.57 (inactive) in assay [4]; 0.367 (inactive) in assay [5]; 0.367 (inactive) in assay [11]; 29.4 (active) in assay [13]. For the same compound, the z-score was 20 (active) in assay [14]; 3.02 (inactive) in assay [15]; 2.16 (inactive) in assay [16]; 0.915 in assay [17]; -2.57 (inactive) in assay [18]; -0.305 (inactive) in [19]. Besides, the z-score in assay [20] was -1.93.

`C=CC[C@]1(C(=O)N2CCOCC2)N=C(c2ccc(OCCCO)cc2)O[C@H]1c1ccccc1CN=[N+]=[N-]`: the composite z-score in assay [1] turned out to be 0.662; in assay [6], 1.06; in assay [7], 0.455; in assay [8], 0.689; in assay [9], 1.1; in assay [10], 0.871. In assay [12], this compound had a composite z-score of 0.483. Moreover, the z-score was -3.25 (inactive) in assay [2]; 0.112 (inactive) in assay [3]; 3.51 (inactive) in [4]; -0.745 (inactive) in assay [5]; 0.434 (inactive) in assay [11]; 27.9 (active) in assay [13]. The z-score is 23.1 (active) in [14]; 3.57 (inactive) in assay [15]; 1.89 (inactive) in assay [16]; -0.0698 in assay [17]; 1.4 (inactive) in assay [18]; 0.226 (inactive) in assay [19]. Also, in assay [20], the z-score is -1.32.

Regarding `CC1(C)[C@@H]2CC(C(O)C3C=CC4C(=O)N(c5ccccc5)C(=O)C4N3Nc3ccccc3F)=C[C@@H]1C2` (stereo not given in full), the composite z-score in assay [1] stood at 0.512; in [6], 0.5; in assay [7], 0.0291; in assay [8], 0.233; in assay [9], 0.541; in assay [10], 0.625. Further, the composite z-score in assay [12] is 0.43. Besides, the z-score was -2.69 (inactive) in assay [2]; -1.31 (inactive) in [3]; -0.826 (inactive) in assay [4]; -0.7 (inactive) in [5]; 0.446 (inactive) in assay [11]; 1.83 (inactive) in assay [13]. Further, the z-score in [14] is 0.194 (inactive); in [15] it was -1.57 (inactive); in [16], -0.786 (inactive); in [17] it was 0.586; in assay [18], 0.318 (inactive); in [19] it was 0.0669 (inactive). Moreover, the z-score in [20] was -0.156.

As for `CCCCC(O)C1C=CC2C(=O)N(Cc3ccccc3)C(=O)C2N1n1cnnc1` (stereo not given), the composite z-score in assay [1] was 0.0687; in assay [6], 0.416; in [7], -0.0477; in [8] it was 0.0569; in [9], -0.459; in [10], 0.22. Also, the composite z-score in assay [12] worked out at 0.574. Also, the z-score in assay [2] is -4.01 (inactive); in assay [3], -0.372 (inactive); in assay [4] it was 0.519 (inactive); in assay [5] it was -0.422 (inactive); in assay [11], -1.18 (inactive); in [13], 0.706 (inactive). For the same compound, the z-score is -1.16 (inactive) in assay [14]; 0.662 (inactive) in [15]; -1.85 (inactive) in assay [16]; 1.99 in [17]; -3.33 (inactive) in [18]; -2.04 (inactive) in [19]. Moreover, the z-score in assay [20] was -3.3.

`CCN(CC)c1ccc(N2CC=CC34O[C@@H]5/C=C\CCCOC(=O)C5[C@H]3C(=O)N(CCCCCO)[C@@H]4C2=O)cc1` (stereo not given in full): the composite z-score in assay [1] was -0.704; in assay [6], -1.45; in [7], -0.211; in assay [8] it was -2.51; in [9], -1.91; in assay [10] it was -0.155. Also, the composite z-score in assay [12] was -0.0479. Also, the z-score in assay [2] is -0.119 (inactive); in assay [3], 2.25 (inactive); in [4], 0.605 (inactive); in [5], 0.417 (inactive); in [11], -1.06 (inactive); in assay [13] it was 1.03 (inactive). The z-score in [14] is 0.0039 (inactive); in assay [15], -0.656 (inactive); in [16] it was -0.28 (inactive); in assay [17], -0.486; in assay [18], 0.516 (inactive); in [19], -0.21 (inactive). Also, in assay [20], the z-score was found to be 1.41.
